Unmarked numbers belong to inactive results. Results filed as inconclusive are left out. Activity calls are given as the source filed them. Unless noted, calls follow the shape of the dose curve; as a rule, active = well fitted curve in either direction with a large enough effect (not every such curve was filed as active); inconclusive = small, poorly fitted or top-dose-only effect, or another doubt; inactive = flat fitted curve, though single readings scatter.

The target of experiment [1] is Lysosomal acid glucosylceramidase (Homo sapiens) (UniProt P04062). The experiment can be described thus: Glucocerebrosidase-p2 (AID 348; in the data active = potency below about 10 µM; also: potency is read from the fitted curve at half-maximal effect). The settings on record: purified GBA, blue fluorogenic substrate, 40 min. A digest of the protocol: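 Compounds titrated from 0.6 nM upwards against 0.2 nM enzyme in pH 5.9 citric acid/KH2PO4, taurocholate, tween-20; blue fluorogenic substrate 80 uM, 40 min room temperature, stopped and read Ex 365/Em 440 for AC50.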

Experiment [2] is described as follows: AP1 Signaling Pathway (AID 357). Also: % is scaled to controls: 0 for no effect and ±100 for the full control effect. The settings on record: ME-180 AP-1-bla reporter, EGF-induced, beta-lactamase ratio, 5 h; at 7.69 µM (top of the series) unless noted. The essentials: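 Read-out was the 460nm/530nm emission ratio (excitation 405nm) after CCF4 loading for 2.5 hours at room temperature. Cells carried an AP-1-driven beta-lactamase reporter, were stimulated with EC50 EGF plus compound for 5 hours, and AC50 values came from titrations.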

In experiment [3] the target is Cytochrome P450 1A2 (Homo sapiens) (UniProt P05177). The experiment can be described thus: p450-cyp1a2 (AID 410; calls by dose curve; also: potency is read from the fitted curve at half-maximal effect;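 as to activity change, negative = inhibition: -100% = full effect of reference inhibitor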). The settings on record: recombinant CYP1A2, luciferin-ME demethylation, luminescence; series mostly up to 11.4 µM. The essentials:
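20nM CYP1A2 with 100uM Luciferin-ME (at Km) in 100mM KPO4; compound preincubated 10 min, NADPH regeneration added, 60 min at room temperature. Luciferin quantified by luminescence after detection reagent; normalized to 57 uM furafylline.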

The nature of experiment [4]: NFAT Signaling Pathway (AID 444).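 Also: carbachol stimulus at about its EC50 of 1 µM final; % is scaled to controls: 0 for no effect and ±100 for the full control effect.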 The settings on record: Jurkat NFAT-bla M1, carbachol, beta-lactamase ratio, 5 h; at 7.69 µM (top of the series) unless noted. The essentials:
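Jurkat cells with NFAT-driven β-lactamase reporter and co-expressed M1 receptor, stimulated with carbachol (final 1 uM, ~EC50), compound titration, 5 h at 37 °C. CCF4 loaded 1 h at RT; 460/530 nm ratio gave %activity and AC50.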

Experiment [5] in a line: Stat Signaling Pathway (AID 446).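 Also: ME-180 cervical cancer cells given 40 pM IL-6 alongside compound; SIE-controlled beta-lactamase reporter measured as 460/530 nm FRET emission ratio; % is scaled to controls: 0 for no effect and ±100 for the full control effect.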 The settings on record: ME-180 SIE beta-lactamase reporter, IL-6 stimulated, 5 h; at 7.69 µM (top of the series) unless noted. The essentials: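 ME-180 cells carrying a SIE-driven beta-lactamase reporter are stimulated with 40 pM IL-6 for 5 h at 37C in the presence of compound. The 460/530 nm FRET substrate ratio is read after 2.5 h at RT. Data are normalised to 300 pM IL-6 and to 125 nM JAK inhibitor controls.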

Experiment [6] has as its target Glucocorticoid receptor (Homo sapiens) (UniProt P04150). The experiment is described as follows: GR-GFP Redistribution (AID 450;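 active = compounds whose dose series gives a full or clear partial fitted curve of increased nuclear translocation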; also: potency is read from the fitted curve at half-maximal effect). The following applies: U2OS GR-GFP nuclear translocation, laser cytometry, 2 h.
Experiment [7] shares this target. The experiment is described as follows: GR-EFC Redistribution (AID 451; calls by dose curve; also: potency is read from the fitted curve at half-maximal effect). The following applies: CHO-K1 GR-EFC translocation, beta-gal luminescence, 2 h. A digest of the protocol:
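CHO-K1 cells expressing nuclear EA and GR-ED fragments of b-gal; compounds titrated up to 46 uM final, 2 h at 37 C. GR nuclear translocation read as complemented b-gal luminescence after 1 h RT detection.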

For experiment [8], the target named is Mitogen-activated protein kinase 10 (Mus musculus) (UniProt Q61831). The experiment can be described thus: JNK3 AlphaScreen Assay (AID 530).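 Also: kinase came from lysate of stimulated human HepG2 cells; signal reports phosphorylation of biotinylated GST-cJun 1-79 at Ser73 with 10 µM ATP; % is scaled to controls: 0 for no effect and ±100 for the full control effect.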 The settings on record: JNK3 lysate, c-Jun phosphorylation; series mostly up to 11.4 µM. A digest of the protocol: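 Pre-activated (IL-1β/TNFα) JNK3 in HepG2 lysates phosphorylates biotin-GST-cJun(1-79), 10 uM ATP; anti-phospho-cJun(Ser73) AlphaScreen read at room temperature, pH 7.6 Tris buffer. Compounds pre-incubated 15 min as titrations.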

In experiment [9] the target is 3',5'-cyclic-AMP phosphodiesterase 4B (Homo sapiens) (UniProt Q07343). The experiment is described as follows: qHTS Assay for Inhibitors of PDE-IV (AID 607; active = well fitted activation curve with a large enough effect in the main read-out, with a control signal flat, not every such curve was filed as active; also: % of control where 0% means no effect). The following applies: HEK293 ACTOne CNG channel cells, membrane potential fluorescence; series mostly up to 22.9 µM. A digest of the protocol:
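HEK293 ACTOne cells with CNG channel (1000/well), endogenous PDE4; membrane potential dye, compounds up to 22.9 uM final. Fluorescence Ex 535/Em 590; RO 20-1724 (100 uM final) as reference.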

Sequence of Glucocorticoid receptor (Homo sapiens) (P04150 whole entry, looked up): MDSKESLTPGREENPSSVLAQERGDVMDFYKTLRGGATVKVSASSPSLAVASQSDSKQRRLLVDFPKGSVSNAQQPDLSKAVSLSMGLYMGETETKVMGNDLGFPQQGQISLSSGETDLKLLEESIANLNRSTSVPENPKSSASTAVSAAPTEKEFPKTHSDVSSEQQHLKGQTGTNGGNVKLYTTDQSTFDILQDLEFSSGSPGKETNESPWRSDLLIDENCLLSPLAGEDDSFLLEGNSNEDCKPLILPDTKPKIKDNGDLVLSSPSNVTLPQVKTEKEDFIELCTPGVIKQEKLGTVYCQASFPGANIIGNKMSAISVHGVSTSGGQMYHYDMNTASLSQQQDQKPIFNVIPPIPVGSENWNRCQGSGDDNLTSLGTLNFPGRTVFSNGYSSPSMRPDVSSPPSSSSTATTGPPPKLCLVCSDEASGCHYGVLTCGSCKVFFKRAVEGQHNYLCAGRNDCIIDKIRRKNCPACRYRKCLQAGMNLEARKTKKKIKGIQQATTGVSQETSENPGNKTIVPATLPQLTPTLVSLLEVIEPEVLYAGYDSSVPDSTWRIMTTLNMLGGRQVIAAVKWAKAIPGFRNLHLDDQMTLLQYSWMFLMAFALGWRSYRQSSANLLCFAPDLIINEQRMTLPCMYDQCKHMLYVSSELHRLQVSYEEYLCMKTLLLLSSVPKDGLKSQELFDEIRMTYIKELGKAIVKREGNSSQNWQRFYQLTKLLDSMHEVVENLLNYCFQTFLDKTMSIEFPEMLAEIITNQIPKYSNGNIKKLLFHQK
Sequence of Lysosomal acid glucosylceramidase (Homo sapiens) (P04062 whole entry, looked up): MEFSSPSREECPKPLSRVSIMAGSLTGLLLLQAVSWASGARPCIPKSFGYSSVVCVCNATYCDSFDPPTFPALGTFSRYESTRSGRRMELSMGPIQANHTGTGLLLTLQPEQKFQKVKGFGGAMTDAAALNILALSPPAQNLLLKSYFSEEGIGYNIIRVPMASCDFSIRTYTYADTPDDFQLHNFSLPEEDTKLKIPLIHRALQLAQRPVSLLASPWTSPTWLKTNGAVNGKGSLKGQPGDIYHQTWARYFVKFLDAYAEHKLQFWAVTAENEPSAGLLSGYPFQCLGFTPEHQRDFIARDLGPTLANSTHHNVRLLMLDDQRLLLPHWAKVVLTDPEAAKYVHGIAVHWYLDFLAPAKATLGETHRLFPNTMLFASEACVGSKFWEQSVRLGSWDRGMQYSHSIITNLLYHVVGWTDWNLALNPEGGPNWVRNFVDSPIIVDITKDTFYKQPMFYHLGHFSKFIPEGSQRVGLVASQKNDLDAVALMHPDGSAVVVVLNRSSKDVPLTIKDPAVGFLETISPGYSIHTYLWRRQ
Sequence of 3',5'-cyclic-AMP phosphodiesterase 4B (Homo sapiens) (Q07343 whole entry, looked up): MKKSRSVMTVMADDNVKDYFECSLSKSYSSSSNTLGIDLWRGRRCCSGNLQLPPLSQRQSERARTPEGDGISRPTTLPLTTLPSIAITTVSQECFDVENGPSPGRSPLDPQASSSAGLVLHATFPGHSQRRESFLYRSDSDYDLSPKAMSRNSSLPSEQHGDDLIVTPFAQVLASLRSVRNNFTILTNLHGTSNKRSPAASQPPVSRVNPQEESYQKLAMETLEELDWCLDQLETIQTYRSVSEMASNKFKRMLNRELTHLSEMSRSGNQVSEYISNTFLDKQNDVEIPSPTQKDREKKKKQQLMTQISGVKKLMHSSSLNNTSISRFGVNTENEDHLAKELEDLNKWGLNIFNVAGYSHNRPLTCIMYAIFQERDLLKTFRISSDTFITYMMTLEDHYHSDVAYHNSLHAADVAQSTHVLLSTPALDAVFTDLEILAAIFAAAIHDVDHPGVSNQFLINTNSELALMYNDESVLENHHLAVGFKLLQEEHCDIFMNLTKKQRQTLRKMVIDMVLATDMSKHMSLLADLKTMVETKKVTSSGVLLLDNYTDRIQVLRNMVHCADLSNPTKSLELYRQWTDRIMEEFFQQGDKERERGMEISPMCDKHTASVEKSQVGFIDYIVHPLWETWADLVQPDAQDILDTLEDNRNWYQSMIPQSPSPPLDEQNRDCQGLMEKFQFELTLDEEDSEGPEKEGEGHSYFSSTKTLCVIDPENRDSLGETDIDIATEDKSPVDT
Sequence of Cytochrome P450 1A2 (Homo sapiens) (P05177 whole entry, looked up): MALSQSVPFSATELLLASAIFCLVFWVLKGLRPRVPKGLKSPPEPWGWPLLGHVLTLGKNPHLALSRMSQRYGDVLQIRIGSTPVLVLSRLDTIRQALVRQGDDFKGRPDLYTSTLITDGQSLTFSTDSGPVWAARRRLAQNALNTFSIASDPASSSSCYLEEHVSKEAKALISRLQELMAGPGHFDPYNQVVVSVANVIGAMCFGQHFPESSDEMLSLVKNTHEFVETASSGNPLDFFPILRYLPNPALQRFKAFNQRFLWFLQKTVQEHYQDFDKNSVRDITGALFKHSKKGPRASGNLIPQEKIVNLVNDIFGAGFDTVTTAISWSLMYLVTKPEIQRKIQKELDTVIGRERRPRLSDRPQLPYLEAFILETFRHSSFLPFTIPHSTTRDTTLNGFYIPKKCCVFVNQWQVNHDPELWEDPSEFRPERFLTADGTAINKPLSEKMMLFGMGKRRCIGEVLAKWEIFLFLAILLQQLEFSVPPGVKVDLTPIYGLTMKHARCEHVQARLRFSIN

Regarding `O=C(CN1C(=O)c2ccccc2C1=O)NC1(C(=O)O)CCCC1`, the results for the Potency in experiment [1], in experiment [6] and in experiment [7] were > 11.4 µM, > 46 µM and > 9.22 µM, respectively. The results for the activity change, negative = inhibition in [2], in [3] and in [4] were -5.19%, -2.1% [at 2.29 µM] and -0.506%, respectively. Besides, the activity, negative = inhibition in experiment [5] is 7.15%. Besides, the Potency entry in experiment [8] and in experiment [9] was “inactive” throughout.
For the molecule `C#CCSc1n[nH]c(-c2ccco2)n1`, the Potency is > 11.4 µM in experiment [1], 2 µM (active) in experiment [3], > 46 µM in [6] and > 9.22 µM in experiment [7]. The figures for the activity change, negative = inhibition in experiment [2] and in [4] were -2.21% and 15.4%, respectively. In experiment [5], the activity, negative = inhibition was -3.07%. Besides, the Potency entry in [8] and in [9] was “inactive” each time.
Regarding `NCCSCCc1ccccc1`, the Potency in experiment [1] was > 11.4 µM; in experiment [3] it was 5.01 µM (active); in experiment [6] it was > 46 µM; in experiment [7], > 9.22 µM. Further, the activity change, negative = inhibition in experiment [2] is -3.04%; in experiment [4], 3.22%. Also, the activity, negative = inhibition in experiment [5] was 4.42%. The Potency entry in experiment [8] and in experiment [9] was “inactive” each time.
On to `CC(C)CN=C(N)N=C(N)N`, for which the Potency was > 11.4 µM in experiment [1], > 46 µM in experiment [6] and > 9.22 µM in experiment [7]. Besides, the activity change, negative = inhibition in experiment [2] was 6.14%; in experiment [4] it was 11.1%. Besides, the Potency entry in experiment [3], in [8] and in experiment [9] was “inactive” in each case. Besides, in experiment [5], the activity, negative = inhibition was 1.4%.
On to `COC(=O)[C@@H]1O[C@@H](SCCN)[C@@H](O)[C@H](O)[C@H]1O`, for which the figures for the Potency in experiment [1], in experiment [6] and in experiment [7] were > 11.4 µM, > 46 µM and > 9.22 µM, respectively. The results for the activity change, negative = inhibition in experiment [2], in [3] and in [4] were 0.576%, 10.2% [at 2.29 µM] and 2.51%, respectively. For the same molecule, in [5], the activity, negative = inhibition was -0.339%. Further, the Potency result in experiment [8] and in experiment [9] was “inactive” each time.
On to `CC1(CCC(=O)OC2CCCCC2)OCCO1`, for which the Potency in [1] was > 11.4 µM; in experiment [6] it was > 46 µM; in [7] it was > 9.22 µM. Further, the activity change, negative = inhibition in experiment [2] is 4.96%; in experiment [4], 19.8%. The Potency entry in experiment [3], in [8] and in experiment [9] was “inactive” each time. In addition, the activity, negative = inhibition in experiment [5] is 4.55%.
`O=c1cc(CF)[nH]c(=S)[nH]1`: the results for the Potency in experiment [1], in experiment [6] and in experiment [7] were > 11.4 µM, > 46 µM and > 9.22 µM, respectively. The activity change, negative = inhibition in experiment [2] is 6.77%; in experiment [4], 5.97%. The Potency result in experiment [3], in experiment [8] and in experiment [9] was “inactive” in each case. In experiment [5], the activity, negative = inhibition was 13.4%.
In the case of `Nc1nc(-c2ccccc2)c(-c2ccccc2)c(-c2nc(N)nc(-c3ccccc3)c2-c2ccccc2)n1`, the values for the Potency in [1], in [6] and in experiment [7] were > 11.4 µM, > 46 µM and > 9.22 µM, respectively. Besides, the activity change, negative = inhibition in experiment [2] is -1.08%; in experiment [4], 16.1%. The Potency entry in experiment [3], in experiment [8] and in [9] was “inactive” each time. Further, the activity, negative = inhibition in experiment [5] was 3.19%.
For the molecule `O=S(O)O.O=S(O)O.[Co].[NH2-].[NH2-].[NH2-].[NH2-]`, the Potency in experiment [1] is > 11.4 µM; in experiment [6], > 46 µM; in [7], > 9.22 µM. In addition, the values for the activity change, negative = inhibition in experiment [2] and in [4] were -7.83% and 15.9%, respectively. The Potency result in experiment [3], in experiment [8] and in [9] was “inactive” throughout. In addition, the activity, negative = inhibition in [5] is 26%.
Consider `CN1CCN(c2nc3c(c(=O)n(C)c(=O)n3C)n2C)CC1`, for which the results for the Potency in experiment [1], in experiment [6] and in experiment [7] were > 11.4 µM, > 46 µM and > 9.22 µM, respectively. Besides, the activity change, negative = inhibition in experiment [2] was -1.63%; in experiment [3], -16.8% [at 2.29 µM]; in experiment [4], 1.71%. Moreover, the activity, negative = inhibition in experiment [5] is -1.51%. The Potency result in experiment [8] and in [9] was “inactive” each time.
In the case of `N#CC[N+]1(Cc2ccccn2)CCCC1`, the values for the Potency in [1], in experiment [6] and in experiment [7] were > 11.4 µM, > 46 µM and > 9.22 µM, respectively. Further, the activity change, negative = inhibition in experiment [2] is -12.2%; in experiment [3], 3.4% [at 2.29 µM]; in experiment [4], 0.385%. Also, the activity, negative = inhibition in experiment [5] was -1.41%. Further, the Potency result in [8] and in experiment [9] was “inactive” in each case.
Turning to `O=P(O)(CCP(=O)(O)c1ccccc1)c1ccccc1`, the Potency in experiment [1] is > 11.4 µM; in [6], > 46 µM; in experiment [7], > 9.22 µM. In addition, the activity change, negative = inhibition in [2] is -9.71%; in [4], 12.9%. The Potency result in experiment [3], in [8] and in experiment [9] was “inactive” in each case. Also, in [5], the activity, negative = inhibition is 1.66%.
Consider `C/C(=N\NC(N)=S)c1ccc[nH]1`, for which the Potency is > 11.4 µM in [1], 3.16 µM (active) in [3], > 46 µM in [6] and > 9.22 µM in experiment [7]. For the same molecule, the activity change, negative = inhibition was 0.43% in experiment [2] and 12% in [4]. Further, the activity, negative = inhibition in experiment [5] was -24.4%. For the same molecule, the Potency entry in experiment [8] and in experiment [9] was “inactive” in each case.
Turning to `C[C@H]1O[C@@H](CC(=O)O)Cc2c1c(O)c1c(O)cc(-c3cc(=O)c4c(=O)c5c(c(=O)c=4c3=O)C[C@H](CC(=O)O)O[C@@H]5C)c(O)c1c2O`, the Potency in experiment [1] is > 11.4 µM; in [6] it was > 46 µM; in experiment [7], > 9.22 µM. The activity change, negative = inhibition was 13% in experiment [2], -29.1% [at 2.29 µM] in experiment [3] and 9.83% in [4]. Moreover, the activity, negative = inhibition in experiment [5] is -5.2%. For the same molecule, the Potency entry in experiment [8] and in [9] was “inactive” in each case.

(Values after PubChem BioAssay (NCATS).)
